The nature of test [1]: Cell Viability - N2a (AID 540).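 Further: plate controls were DMSO alone for no effect and tamoxifen control for full effect; nearly all actives have a fitted effect of over 45% in size.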 Particulars: N2a mouse neuroblastoma cell viability; activity change, negative = cytotoxicity: at 92.2 µM (top of the series). Summed up: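 CellTiter-Glo ATP luminescence, read 20 min after reagent at room temperature, reported viability following 40 h compound treatment at 37 °C. N2a mouse neuroblastoma cells seeded 1500/well; Hill equation gave AC50.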

A short description of test [2]: Cellular Toxicity (caspase-3) Jurkat (AID 655).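 Further: cells exposed to compound for 16 h at 37 °C before reading.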 The conditions noted are these: Jurkat caspase-3 activation, luminescence; caspase-3 activation: at 92.2 µM (top of the series), DMSO = 0%, tamoxifen = 100%. Summed up:
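Caspase 3/7 activation is scored as increased luminescence in Jurkat cells cultured with compound for 16 hours in complete medium. AC50 values come from Hill fits of qHTS concentration-response data normalized to DMSO and 100 uM tamoxifen controls.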

A short description of test [3]: Cellular Toxicity (caspase-3) BJ (AID 658).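 Further: 0% = DMSO basal and 100% = 10 µM staurosporine.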 An outline of the steps:
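Plated BJ cells (1000/well) rested 5 hr, received compound for 16 hr at 37 °C, then Caspase-Glo 3/7 reagent for 1 hr at room temperature before luminescence reading.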

The nature of test [4]: MultiTox-Fluor Cytotoxicity Assay - LYMP1-002 - Live Cells (AID 955). Further: on the % scale 0 is the no-effect control and ±100 the full control effect. An outline of the steps:
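After 16 h compound exposure at 37 C, live LYMP1-002 lymphoblastoid cells (2500/well) were quantified by cleavage of cell-permeant GF-AFC substrate, read at 405/510 nm after 60 min. Concentration-response fitted with Hill equation for AC50.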

Test [5] is described as follows: Cell Viability - LYMP2-004 (AID 966).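 Further: plate controls were DMSO only for no effect and tetraoctylammonium bromide control for full effect; nearly all actives have a fitted effect of over 65% in size.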 Summed up: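 AC50 values come from Hill modelling of concentration-dependent loss of intracellular ATP, measured by CellTiter-Glo luminescence. Human LYMP2-004 lymphoblastoid cells (2500/well) were exposed to compound for 24 h at 37 C.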
The nature of test [6]: Cell Viability - LYMP2-011 (AID 969). Further: nearly all actives have a fitted effect of over 60% in size. Further: potency means the concentration at half of the fitted maximal effect. Summed up: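 Cytotoxicity qHTS with ATP content as read-out: lymphoblastoid cells (2500/well) exposed to compound for 24 h at 37 C, then luciferase luminescence measured. Concentration-response data fitted with the standard Hill equation to give AC50.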
Test [7] in a line: Cell Viability - LYMP2-025 (AID 976).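 Further: plate controls were DMSO only for no effect and tetraoctylammonium bromide control for full effect.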 An outline of the steps:
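Cytotoxicity read as loss of intracellular ATP (luciferase luminescence) after 24 h compound treatment at 37 C. Uses LYMP2-025 lymphoblastoid cells in 1536-well format; Hill-equation modelling gives AC50; tetraoctylammonium bromide as positive control.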

Test [8] is described as follows: Cell Viability - LYMP2-002 (AID 977). Further: potency means the concentration at half of the fitted maximal effect. An outline of the steps: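 In this qHTS viability screen, 2500 human lymphoblastoid cells per well receive compound for 24 hr at 37 C, and luciferase-based ATP luminescence gives the viability signal. Tetraoctylammonium bromide serves as positive control.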
The nature of test [9]: Cell Viability - LYMP2-012 (AID 982).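 Further: cellular ATP by luciferase luminescence where a drop means cytotoxicity; cells exposed to compound for one day before reading; nearly all actives have a fitted effect of over 55% in size.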 Further: potency means the concentration at half of the fitted maximal effect.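 On activity change, negative = cytotoxicity: 0% = DMSO only and full loss = 92 µM tetraoctylammonium bromide.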
Test [10] can be described thus: Cell Viability - LYMP2-016 (AID 984). Further: on the % scale 0 is the no-effect control and ±100 the full control effect; nearly all actives have a fitted effect of over 55% in size. An outline of the steps:
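Acute toxicity in a Coriell human lymphoblastoid line is scored as loss of intracellular ATP over 24 h of treatment in complete medium. CellTiter-Glo signal is fitted across concentrations with the Hill equation to give AC50.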

A short description of test [11]: Cell Viability - LYMP2-020 (AID 986). Further: nearly all actives have a fitted effect of over 55% in size. Further: potency means the concentration at half of the fitted maximal effect. An outline of the steps: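 Cytotoxicity in qHTS format: luminescent ATP readout from CellTiter-Glo after 24 h compound exposure at 37 C in complete medium. LYMP2-020 lymphoblastoid cells were seeded at 2500/well; concentration-response data fitted to the Hill equation for AC50.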
Test [12] has as its target Vitamin D3 receptor (Homo sapiens) (UniProt P11473). As to the kind of experiment: qHTS assay for small molecule agonists of vitamin D receptor signaling (AID 588543; calls by dose curve;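 further: 0% = DMSO basal and 100% = reference agonist control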). An outline of the steps: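 qHTS in agonist mode: compound titrations stimulate a VDR-driven β-lactamase reporter in HEK293T cells over 16 h at 37 °C. Response normalized to 50 nM 1α,25-dihydroxyvitamin D3 = 100%, DMSO = 0%; Hill fitting gives EC50 and maximal response.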
(In general: qHTS replaces the single test concentration by a dilution series.)

For test [13], the target named is Retinoic acid receptor RXR-alpha (Homo sapiens) (UniProt P19793). As to the kind of experiment: qHTS assay for small molecule antagonists of retinoid X receptor alpha signaling (AID 588546; active means well fitted inhibition curve with a large enough effect in the signal ratio, with a control signal flat, not every such curve was filed as active; the % refers to the signal ratio; further: on the % scale 0 is the no-effect control and ±100 the full control effect). Particulars: HEK293T RXRa-UAS-bla, beta-lactamase ratio, antagonist mode. An outline of the steps: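 Beta-lactamase reporter inhibition, read as CCF4 fluorescence ratio (ex 405, em 460/530 nm) after 2 h at RT. HEK293T UAS-bla cells, 2500/well, were stimulated with 9-cis-RA at 500 or 100 nM final alongside test compound for 18 h at 37 C.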
Chain of Retinoic acid receptor RXR-alpha (Homo sapiens) (P19793 whole entry, looked up): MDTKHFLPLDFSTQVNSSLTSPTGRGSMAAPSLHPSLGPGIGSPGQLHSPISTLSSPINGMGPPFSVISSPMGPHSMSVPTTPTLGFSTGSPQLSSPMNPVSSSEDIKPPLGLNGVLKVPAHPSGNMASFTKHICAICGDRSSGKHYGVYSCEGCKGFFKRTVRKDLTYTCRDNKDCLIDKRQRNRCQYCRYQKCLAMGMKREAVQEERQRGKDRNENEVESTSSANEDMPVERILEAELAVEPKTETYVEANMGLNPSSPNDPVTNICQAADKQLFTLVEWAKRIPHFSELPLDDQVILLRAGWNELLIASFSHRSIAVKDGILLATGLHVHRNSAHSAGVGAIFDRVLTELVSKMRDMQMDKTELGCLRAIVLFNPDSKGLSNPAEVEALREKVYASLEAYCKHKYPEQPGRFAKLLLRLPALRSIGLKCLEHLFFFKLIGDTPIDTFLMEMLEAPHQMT

Test [14] in a line: qHTS assay for small molecule activators of the p53 signaling pathway (AID 651743; active means well fitted activation curve with a large enough effect in the signal ratio, not every such curve was filed as active; the % refers to the signal ratio; further: % of control where 0% means no effect). The conditions noted are these: HCT-116 p53RE-bla, beta-lactamase FRET ratio, 16 h; activation: stronger effect = higher value. Summed up:
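Agonist-mode quantitative HTS in HCT-116 cells carrying a p53-response-element beta-lactamase reporter; 16 h compound treatment at 37 C, then FRET substrate loading for 2 h at room temperature and fluorescence read.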

Test [15] in a line: qHTS assay for cell viability of HEK293 cells (AID 743288). Further: on the % scale 0 is the no-effect control and ±100 the full control effect; nearly all actives have a fitted effect of over 50% in size. The conditions noted are these: ATP luminescence (CellTiter-Glo), 18 h, stronger effect = lower value. Summed up: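 Quantitative high-throughput screen: compounds were pinned onto parental HEK293 cells (2,000 per well) after a minimum 5 h settling at 37 C, incubated 18 h at 37 C, and intracellular ATP measured by luciferase luminescence.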

Test [16] is described as follows: Cell Viability - LYMP2-014 (AID 983). Further: nearly all actives have a fitted effect of over 50% in size. Further: potency means the concentration at half of the fitted maximal effect.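 On activity change, negative = cytotoxicity: plate controls were DMSO only for no effect and 92 µM tetraoctylammonium bromide for full effect.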 An outline of the steps:
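Intracellular ATP loss, read by luciferase luminescence, measures acute cytotoxicity after 24 h compound exposure of lymphoblastoid LYMP2-014 cells (2500/well, 37 C). Concentration-response data fitted to the Hill equation for AC50.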

The nature of test [17]: Cell Viability - LYMP2-022 (AID 987). Further: nearly all actives have a fitted effect of over 55% in size. Further: potency means the concentration at half of the fitted maximal effect. An outline of the steps: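 Cytotoxicity read as decreased cellular ATP (CellTiter-Glo luminescence, 30 min room temperature) after 24 hours compound exposure of 2500 lymphoblastoid LYMP2-022 cells/well at 37 C. Concentration-response data fitted with standard Hill equation for AC50.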
Test [18] is described as follows: Cell Viability - HepG2 (AID 433; calls by dose curve;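 further: potency means the concentration at half of the fitted maximal effect; potency for ATP loss meaning cytotoxicity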). Particulars: qHTS. Summed up:
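Cytotoxicity is scored as loss of intracellular ATP in HepG2 cells exposed to compounds for 40 h. Concentration-response curves, normalized to DMSO and 100 uM tamoxifen, give AC50 values.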

A short description of test [19]: Cell Viability - LYMP2-023 (AID 975). Further: nearly all actives have a fitted effect of over 55% in size. Further: potency means the concentration at half of the fitted maximal effect.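 On activity change, negative = cytotoxicity: cellular ATP measured by luciferase luminescence as viability proxy; plate controls were DMSO only for no effect and 92 µM tetraoctylammonium bromide control for full effect.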 An outline of the steps: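 Intracellular ATP, read by CellTiter-Glo luminescence, reports viability after 24 hr compound exposure at 37 C. 2500 lymphoblastoid cells/well (LYMP2-023) seeded 5 hr beforehand; Hill fits give AC50; positive control tetraoctylammonium bromide.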
Test [20] concerns the target Voltage-gated inwardly rectifying potassium channel KCNH2 (Homo sapiens) (UniProt Q12809). As to the kind of experiment: qHTS Assay for Small Molecule Inhibitors of the Human hERG Channel Activity (AID 588834).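 Further: U2OS cells transduced with hERG by BacMam; top concentration of the series differs between compounds; on the % scale 0 is the no-effect control and ±100 the full control effect; lower thallium flux fluorescence means stronger hERG block; nearly all actives have a fitted effect of over 50% in size.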 Summed up:
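Cells were infected with hERG-BacMam virus for 4 hrs at room temperature, grown overnight, then seeded at 2000/well. After dye loading and roughly 10 min compound treatment, thallium influx was triggered and fluorescence recorded.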

Values joined by “and” are separate entries in the source; they are usually repeats but may differ in a detail not shown here. Equal entries are not always repeated. Values without a mark were called inactive. Results filed as inconclusive are left out. Active and inactive are the calls of the source. Unless noted, the call rests on the fitted dose curve; in most records, active means well fitted curve in the direction sought with a large enough effect; inconclusive means small, poorly fitted or top-dose-only effect, or another doubt; inactive means no such curve, though single readings can be large; an effect the other way counts as inactive or inconclusive. A value given as a limit tells only on which side of the number the result lay.

Chain of Vitamin D3 receptor (Homo sapiens) (P11473 whole entry, looked up): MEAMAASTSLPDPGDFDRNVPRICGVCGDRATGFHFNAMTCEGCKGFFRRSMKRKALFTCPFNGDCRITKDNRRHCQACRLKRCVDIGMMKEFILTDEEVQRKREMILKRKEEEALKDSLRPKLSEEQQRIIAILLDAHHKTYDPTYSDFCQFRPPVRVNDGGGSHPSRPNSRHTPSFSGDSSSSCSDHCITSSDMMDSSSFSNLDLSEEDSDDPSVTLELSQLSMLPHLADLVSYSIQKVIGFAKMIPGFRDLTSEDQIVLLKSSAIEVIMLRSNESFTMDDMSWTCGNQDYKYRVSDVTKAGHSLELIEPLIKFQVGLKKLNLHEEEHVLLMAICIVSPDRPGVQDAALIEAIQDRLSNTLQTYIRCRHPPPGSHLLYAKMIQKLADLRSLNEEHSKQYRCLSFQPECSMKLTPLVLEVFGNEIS
Chain of Voltage-gated inwardly rectifying potassium channel KCNH2 (Homo sapiens) (Q12809 whole entry, looked up): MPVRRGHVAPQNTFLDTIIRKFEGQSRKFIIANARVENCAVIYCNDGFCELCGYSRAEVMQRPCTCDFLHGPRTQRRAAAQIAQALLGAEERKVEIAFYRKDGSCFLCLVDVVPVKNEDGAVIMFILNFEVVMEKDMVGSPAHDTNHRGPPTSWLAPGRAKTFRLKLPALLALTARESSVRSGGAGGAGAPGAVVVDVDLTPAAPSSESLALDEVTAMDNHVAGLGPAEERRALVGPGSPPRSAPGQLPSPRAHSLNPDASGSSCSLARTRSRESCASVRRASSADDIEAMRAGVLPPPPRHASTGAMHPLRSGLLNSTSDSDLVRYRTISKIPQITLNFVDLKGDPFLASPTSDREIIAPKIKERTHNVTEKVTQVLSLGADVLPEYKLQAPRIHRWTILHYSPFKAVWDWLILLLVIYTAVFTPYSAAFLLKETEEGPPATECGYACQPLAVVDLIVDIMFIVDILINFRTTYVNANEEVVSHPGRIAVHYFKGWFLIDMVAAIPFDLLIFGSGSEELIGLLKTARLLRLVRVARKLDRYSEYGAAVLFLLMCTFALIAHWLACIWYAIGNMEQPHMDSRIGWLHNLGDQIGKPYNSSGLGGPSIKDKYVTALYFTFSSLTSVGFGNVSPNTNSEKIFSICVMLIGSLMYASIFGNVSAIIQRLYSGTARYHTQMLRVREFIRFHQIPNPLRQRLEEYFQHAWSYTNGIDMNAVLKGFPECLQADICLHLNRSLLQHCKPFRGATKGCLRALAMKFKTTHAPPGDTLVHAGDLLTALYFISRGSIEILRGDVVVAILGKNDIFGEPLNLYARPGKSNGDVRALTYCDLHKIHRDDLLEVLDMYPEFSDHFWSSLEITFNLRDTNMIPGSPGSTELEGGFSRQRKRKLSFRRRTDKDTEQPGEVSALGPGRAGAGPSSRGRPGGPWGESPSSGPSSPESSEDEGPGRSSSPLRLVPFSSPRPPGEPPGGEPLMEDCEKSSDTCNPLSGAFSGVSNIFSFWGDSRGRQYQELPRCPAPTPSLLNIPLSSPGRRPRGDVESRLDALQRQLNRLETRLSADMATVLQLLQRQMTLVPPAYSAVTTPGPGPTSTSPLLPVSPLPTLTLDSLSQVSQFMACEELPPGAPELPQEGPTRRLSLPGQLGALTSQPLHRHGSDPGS

Regarding `COc1cc(-c2ccc(N)c(OC)c2)ccc1N`, the Potency entry in [1], in test [5], in [6], in test [7], in test [8] and in test [9] was “inactive” each time. For the same compound, the Potency result in test [10] and in test [11] was “inactive” each time. For the same compound, the caspase-3 activation in test [2] was -0.124%. The outcome in test [3], in [4] and in test [12] was inactive. In addition, the max response is -9.81% and -21.9% in test [13]; 15.2% and -15% and -5% in test [15]. Besides, the activation in test [14] was 0.265% and -0.413% and 0.709%.
In the case of `CCCCC(=O)Cl`, the Potency entry in test [1], in test [8], in test [16], in [11] and in [17] was “inactive” in each case. Moreover, in test [2], the caspase-3 activation was 1.28%. Besides, the compound was called inactive in test [4] and in test [12]. The activation in test [14] is 1.32%.
Turning to `CN1CSC(=S)N(C)C1`, the Potency in test [18] was above 92 µM; in test [6] it was 39.8 µM (active); in [19], 39.8 µM (active); in test [8], 31.6 µM (active); in test [9], 25.1 µM (active); in test [16], 15.8 µM (active). The Potency in test [11] is 39.8 µM (active); in test [17], 10 µM (active). For the same compound, the compound was classed as inactive in test [3] and in test [12]. Further, the max response in test [13] was -34.7%; in test [15], -15.3%. In test [20], the Potency result is “inactive”. For the same compound, the activation in test [14] was 0.178% and -0.711%.
On to `Nc1cc(Cl)ccc1Cl`, for which the Potency in [18] was above 92 µM. The Potency result in [1], in test [5], in test [6], in test [19], in test [7] and in [8] was “inactive” throughout. For the same compound, the Potency entry in test [16], in test [10], in [11] and in test [17] was “inactive” throughout. Moreover, the caspase-3 activation in test [2] was 0.909%. Also, the call in test [3] and in test [4] was inactive. The max response in test [13] was 3.06%. Moreover, the activation in [14] is -3.16%.
Take `O=[N+]([O-])c1c(Cl)c(Cl)c(Cl)c(Cl)c1Cl`: the Potency result in test [1], in [5], in [19], in test [8], in [9] and in test [16] was “inactive” each time. In addition, the Potency entry in test [11], in [17] and in test [20] was “inactive” throughout. The caspase-3 activation in test [2] was 0.645%. Moreover, the result in test [3] and in test [12] was inactive. For the same compound, the max response in test [13] was -5.68%; in test [15] it was -12.6% and -27.3%. In addition, the activation in test [14] is -1.05% and 4.15%.
As for `CC(C)OC(=O)Cc1ccccc1`, the Potency in [18] is above 92 µM. Moreover, the Potency entry in test [1], in [5], in [6], in test [19], in test [8] and in [9] was “inactive” in each case. The Potency result in [16], in [10], in test [11], in [17] and in test [20] was “inactive” throughout. Also, the caspase-3 activation in test [2] was -1.43%. In test [12], the result was inactive. Besides, the max response in test [13] was 8.61%; in [15], -4.3%. For the same compound, the activation in test [14] is -2.84%.
As for `N#CC(Br)Br`, the Potency in test [18] is above 92 µM. The Potency result in [1], in test [5], in test [7], in [10] and in test [20] was “inactive” each time. The outcome in test [4] was inactive. Moreover, the max response in test [15] is -22.9%.
For `O=[N+]([O-])/C=C/c1ccccc1`, the compound was called inactive in test [3], in [4] and in test [12]. The Potency was 50.1 µM (active) in test [6]; 50.1 µM (active) in test [19]; 39.8 µM (active) in test [8]; 50.1 µM (active) in [11]; 39.8 µM (active) in [17]. Besides, the figures for the max response in [13] and in [15] were -0.636% and -10.7%, respectively. In addition, the Potency result in [20] is “inactive”. Moreover, the activation in test [14] is 10.5%.

The values above are taken from PubChem BioAssay (NCATS).
